The text below walks through data of PubChem BioAssay AID2629 (Broad Institute, 2010).

A word on the inhibition: it is the relative decrease from the control value, in per cent.

SMILES strings stand for the structures. Several values for one entry are separate records, joined by “and”; a condition that tells them apart may be missing. Identical values can stand only once. Among all 320,000 compounds or so, about 1,900 (0.59%) were called active. What follows is part of a selection rich in actives, with near analogues and random picks from the rest. Unmarked numbers belong to inactive results. No stated cut-off is given here; in the data, active means inhibition mostly above about 10% (no sharp cut-off); inactive means mostly below about 6.7%.

Sequence of Protein LANA1 (Human herpesvirus 8 type P (isolate GK18)) (Q9QR71 whole entry, looked up): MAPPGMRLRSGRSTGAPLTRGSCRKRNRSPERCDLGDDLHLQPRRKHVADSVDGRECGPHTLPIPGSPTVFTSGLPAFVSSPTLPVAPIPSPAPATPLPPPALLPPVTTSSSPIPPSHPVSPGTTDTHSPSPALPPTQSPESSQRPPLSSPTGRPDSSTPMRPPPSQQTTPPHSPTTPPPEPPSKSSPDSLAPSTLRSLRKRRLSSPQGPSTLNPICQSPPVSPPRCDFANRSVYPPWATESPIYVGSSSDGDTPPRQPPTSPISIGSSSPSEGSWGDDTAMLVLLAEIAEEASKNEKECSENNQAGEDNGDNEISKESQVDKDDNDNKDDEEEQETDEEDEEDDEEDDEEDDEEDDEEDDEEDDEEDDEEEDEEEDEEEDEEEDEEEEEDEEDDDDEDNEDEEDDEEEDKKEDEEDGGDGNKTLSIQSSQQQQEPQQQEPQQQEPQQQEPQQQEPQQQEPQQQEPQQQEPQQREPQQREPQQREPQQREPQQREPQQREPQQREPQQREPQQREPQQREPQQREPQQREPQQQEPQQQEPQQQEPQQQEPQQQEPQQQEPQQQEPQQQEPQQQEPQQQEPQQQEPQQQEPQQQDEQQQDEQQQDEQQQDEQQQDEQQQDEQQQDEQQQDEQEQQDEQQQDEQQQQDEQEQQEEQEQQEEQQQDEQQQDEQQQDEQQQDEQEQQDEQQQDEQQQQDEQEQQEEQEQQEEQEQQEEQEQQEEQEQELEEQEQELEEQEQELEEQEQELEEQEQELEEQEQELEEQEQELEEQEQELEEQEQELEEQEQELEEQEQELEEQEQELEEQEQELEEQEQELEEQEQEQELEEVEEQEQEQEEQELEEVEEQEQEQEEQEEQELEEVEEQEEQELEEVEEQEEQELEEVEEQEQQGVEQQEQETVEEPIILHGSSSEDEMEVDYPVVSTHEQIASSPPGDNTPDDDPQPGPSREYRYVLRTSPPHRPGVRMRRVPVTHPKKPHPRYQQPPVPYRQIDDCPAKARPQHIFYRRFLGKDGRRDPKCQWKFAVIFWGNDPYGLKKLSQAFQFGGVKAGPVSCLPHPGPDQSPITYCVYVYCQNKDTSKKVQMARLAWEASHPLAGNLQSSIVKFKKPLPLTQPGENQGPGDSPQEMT

The assay addresses Protein LANA1 (Human herpesvirus 8 type P (isolate GK18)) (UniProt Q9QR71). The experiment in a line: blockers of LANA interaction with H2A/H2B – biochemical, FP readout, HTS, primary screen (AID 2629). Conditions: cell-free LANA-H2A/H2B peptide, fluorescence polarization, active compounds read high, concentration not given here. On the technique in general: In fluorescence polarisation assays a small probe gives low polarisation when free and higher when bound to something large.
Take `Cc1noc(C)c1COc1ccc(C(=O)NCCOc2ccccc2)cc1`: the inhibition was 2.1%. As for `Cc1ccc(NC(=O)COc2coc(CN3CCc4ccccc4C3)cc2=O)cc1Cl`, the figure is -6.2%. As to `CCCC(=O)OCC(=O)Nc1cc(Cl)ccc1[N+](=O)[O-]`, the inhibition was 3.99%. As for `C[C@H](CO)N1C[C@H](C)[C@H](CN(C)C(=O)Nc2ccc(C(F)(F)F)cc2)Oc2c(NC(=O)c3ccncc3)cccc2C1=O`, the figure is 0.195%; as for `CC(=O)c1ccc(S(=O)(=O)NC2CC(=O)N(c3ccc4c(c3)OCCO4)C2)cc1` (stereo unspecified), -5.02%; as for `O=C(O)c1ccc2c3c(cccc13)C(=O)N(OS(=O)(=O)c1ccccc1)C2=O`, 1.71%. For the molecule `CCOc1cc(C2C(C(=O)c3ccco3)=C(O)C(=O)N2Cc2ccccc2)ccc1O` (stereo unspecified), the inhibition was 2.24%. On to `CCOc1ccc(CCNC(=O)Nc2ccccc2)cc1OCC`, for which the inhibition was -1.38%.

`CC1Cc2cc(/C(O)=C3\C(=O)C(=O)N(CCN4CCOCC4)C3c3ccccc3F)ccc2O1` (stereo unspecified): the inhibition is -0.116%. As for `CCc1ccc(OCC(=O)NCC(c2ccc(Cl)cc2)N2CCCCC2)cc1` (stereo unspecified), the figure is -1.04%; as for `N#CC1=C(SCc2ccccc2)NC(=O)C(C#N)C12CCCC2` (stereo unspecified), 15% (active). Then `COc1cc(CNCc2ccc(OC)c3ccccc23)cc(OC)c1OC`, with -2.97%; and `CCS(=O)(=O)n1nc(-c2ccccc2)nc1SCc1ccccc1`, with 0.944%; and `Cc1cccn2c(CN(C)C3CCCc4ccccc43)c(C(=O)N3CCOCC3)nc12` (stereo unspecified), with 3.32%. Regarding `CC1Cc2cc(/C(O)=C3\C(=O)C(=O)N(Cc4cccnc4)C3c3ccccc3F)ccc2O1` (stereo unspecified), the inhibition was 12.2% (active).

Turning to `CCc1nn(CCCN2CCN(c3cccc(Cl)c3)CC2)c(=O)n1CCOc1ccccc1`, the inhibition is -0.456% and 3%.

Turning to `CNc1nccc(-c2ccc(Cl)cc2)c1C#N`, the inhibition was -1.28%.

As for `CC1=NN(C(=O)c2ccccc2Br)C(O)(c2cccnc2)C1` (stereo unspecified), the inhibition is -0.482%. With `Cc1ccc(SC(C)C(=O)NCc2ccc(F)cc2)cc1` (stereo unspecified), the inhibition was -1.45%. Turning to `COc1ccc(C(=O)OCC(=O)NCCCc2ccccc2)cc1OC`, the inhibition is -0.725%.

As to `COc1ccc(C(CCN(Cc2ccc(OC)c(OC)c2)C(=O)CCl)c2ccccc2)cc1` (stereo unspecified), the inhibition is -1.72%. In the case of `CC(CO)(CO)NC(=O)c1ccc(=O)[nH]n1`, the inhibition is 3.9%. As to `COc1ccc(NC(=O)CN(C)C(=O)c2cc(C3CC3)nn2-c2ccccc2)cc1`, the inhibition was -290%.

Turning to `CCc1c(O)cc2n(c1=O)-c1ccccc1C2(C)C`, the inhibition is 5.7%. Consider `COc1ccc(/C=C/C(=O)c2cc(Br)ccc(=O)c2O)cc1`, for which the inhibition is 182% (active).

`CCOC(=O)c1nc(C)n(-c2ccc(Cl)cc2Cl)n1`: the inhibition was -1.22%. In the case of `CCN1C(=O)[C@H]2[C@@H](c3ccc(C)cc3)N3C(=O)N(c4cccc(Br)c4)C(=O)[C@@]3(CC)[C@H]2C1=O`, the inhibition was -2.34%. Consider `O=C(Nc1nnc(-c2ccccc2)o1)c1cc(-c2cccs2)nc2ccccc12`, for which the inhibition was 14.9% (active).

Take `O=C(Cn1nnc2ccccc2c1=O)Nc1cc(C(F)(F)F)ccc1N1CCOCC1`: the inhibition is 15.8% (active). For the molecule `O=C(Nc1ccccc1C(=O)N1CCCCC1)c1ccco1`, the inhibition is 20.4% (active). As for `Cc1cccc(NS(=O)(=O)c2ccc(C)c(C(N)=O)c2)c1`, the inhibition was 2.17%.

Turning to `CCN1CCN(C2CCCCC2NS(=O)(=O)c2ccc(Cl)cc2)CC1` (stereo unspecified), the inhibition is 16.2% (active).

On to `Cc1cc(Nc2ccc(Br)cc2)nc2ccccc12`, for which the inhibition was -0.269%. As for `CC(C)=N/N=C1/NC(=O)C(Cc2ccccc2)S1` (stereo unspecified), the inhibition was 0.219%. Take `CN(CC(=O)Nc1c(Cl)cccc1Cl)C(=O)CNC(=O)C1CCCCC1`: the inhibition was -5.68%. For the molecule `COc1cc(OC)c(OC)cc1CN1CCN(C(=O)c2cccc3ccccc23)CC1`, the inhibition was 0.329%. Then `CC(=O)Nc1cccc(-c2nc3ccccc3s2)c1C`, with 55.2% (active). For `COc1ccccc1C(=O)N1CCNC(=O)C1CC(=O)Nc1ccc(Cl)cc1` (stereo unspecified), the inhibition is -4.24%. Then `CC(O)c1ccc(OCCN(C)c2ccccn2)cc1` (stereo unspecified), with 0.184%; and `O=C(NCc1ccco1)/C(=C\c1cccc([N+](=O)[O-])c1)NC(=O)c1ccco1`, with -1.25%.

Take `Cc1cc(C)cc(C(=O)NC(CC(N)=O)c2ccc(N3CCC(N4CCCCC4)CC3)c([N+](=O)[O-])c2)c1` (stereo unspecified): the inhibition is -1.95%. Consider `Cc1ccc(CNC(=O)c2c(-c3ccccc3)noc2C)cc1`, for which the inhibition was -3.29%. Take `COc1c(Br)cc2c(C)c(C(=O)N3CCOCC3)oc2c1Br`: the inhibition is -7.01%.

On to `Cc1ccc(C)c(NC(=O)COC(=O)Cn2c(C)csc2=O)c1`, for which the inhibition is -0.0986%.

Take `Cc1ccc2c(c1)N(CC(=O)NCCCN1CCCCC1)C(=O)c1cccnc1O2`: the inhibition is 3.43%. Take `CCOc1ccc(S(=O)(=O)N(CC(=O)O)c2ccccc2)cc1`: the inhibition was 18.5%. As for `O=C(CS(=O)(=O)c1cn(Cc2ccc(Cl)cc2)c2ccccc12)N1CCOCC1`, the inhibition was 0.389%. With `C[N+](C)(C)CCNC(=O)c1cc[n+](Cc2ccccc2)c(/C=N/O)c1`, the inhibition was -2.86%.

For the molecule `O=C(CNCc1ccc(F)cc1)Nc1ccccc1-c1ccccc1`, the inhibition is -4%. As to `COc1ccc2oc(=N)c(C(=O)Nc3ccc(Br)cc3)cc2c1`, the inhibition was 1.77%. Regarding `COc1cccc(N2CC(C(=O)Nc3c(C)cccc3C)CC2=O)c1` (stereo unspecified), the inhibition is -1.43%. Turning to `COc1ccc(/C(C)=N/N2CCOCC2)c(O)c1`, the inhibition was 25.4% (active). With `CCOC(=O)N1CCN(CC(=O)Nc2cc(C)nn2-c2nc3ccccc3s2)CC1`, the inhibition was 16.1% (active). As for `Oc1ccc(-c2[nH]ncc2-c2nc3ccccc3s2)c(O)c1`, the inhibition is 3.42%.

As for `C=CCN(c1ccc(Cl)cc1)S(=O)(=O)c1cccc(C(=O)OCC(=O)N(C)C)c1`, the inhibition was -2.64%. `O=C(CNC(=O)c1ccc(-c2ccccc2)cc1)OCc1ccc(Cl)cc1`: the inhibition is -3.98%.

In the case of `COc1ccc(N2CCN(Cc3ccc(Br)s3)CC2)cc1`, the inhibition was 0.937%. Then `CCOc1ccc(CC(=O)NCCS(=O)(=O)N2CCN(c3ccccc3)CC2)cc1`, with 7.98%; and `Cc1cccc(C)c1NC(=O)C1(N(C(=O)c2ccccn2)c2ccc(O)cc2)CCCCC1`, with -0.134%; and `COCCCNC(=S)N(CCN(C)C)Cc1cc2cc3c(cc2[nH]c1=O)OCCO3`, with 9.12% (active). Consider `COc1ccc(N2C(=O)c3cccc4cccc(c34)C2=O)nn1`, for which the inhibition is -111%.
